Laboratory results from PubChem BioAssay AID1159580 (chemical genetic matrix, 2015).
Hit rate of the full screen: of about 5,500 compounds, about 2,000 (36%) were called active. Inconclusive results (about 18%) are left out. Cut-off read from the data, not from the text of the source: active = normalized growth mostly below about 0.91 (no sharp cut-off); inconclusive = no clear call, values can overlap the other calls; inactive = mostly above about 0.92. This is one part of the list.

Test: chemical genetic growth profiling, strain panel (AID 1159580);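 note: tested at 20 µM; growth read once vehicle control cultures reached saturation at 30 °C; 1 = growth at the plate median or of vehicle wells; lower values mean less growth of the strain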
Conditions: growth OD

Measured: normalized growth

Cc1cc(OC(=O)c2c(C)cc(OC(=O)c3c(C)cc(O)cc3O)cc2O)cc(O)c1C(=O)O
inactive: S. cerevisiae deletion strains, locus YAL013W, strain DEP1, hits give low values 1.02 | S. cerevisiae deletion strains, locus YBR021W, strain FUR4, hits give low values 0.985 | S. cerevisiae deletion strains, locus YBR229C, strain ROT2, hits give low values 1.03 | S. cerevisiae deletion strains, locus YCL029C, strain bik1, hits give low values 0.973 | S. cerevisiae deletion strains, locus YDL035C, strain GPR1, hits give low values 0.997 | S. cerevisiae deletion strains, locus YDL074C, strain BRE1, hits give low values 1.01 | S. cerevisiae deletion strains, locus YDL101C, strain DUN1, hits give low values 1.02 | S. cerevisiae deletion strains, locus YDL134C, strain PPH21, hits give low values 1.03 | S. cerevisiae deletion strains, locus YDL185W, strain tfp1, hits give low values 0.99 | S. cerevisiae deletion strains, locus YDL192W, strain arf1, hits give low values 0.979 | S. cerevisiae deletion strains, locus YDR101C, strain arx1, hits give low values 0.971 | S. cerevisiae deletion strains, locus YDR150W, strain NUM1, hits give low values 1.03 | S. cerevisiae deletion strains, locus YDR162C, strain NBP2, hits give low values 0.998 | S. cerevisiae deletion strains, locus YDR318W, strain mcm21, hits give low values 0.967 | S. cerevisiae deletion strains, locus YDR388W, hits give low values 0.992 | S. cerevisiae deletion strains, locus YDR502C, strain sam2, hits give low values 0.991 | S. cerevisiae deletion strains, locus YER110C, hits give low values 0.986 | S. cerevisiae deletion strains, locus YER155C, strain BEM2, hits give low values 1.03 | S. cerevisiae deletion strains, locus YER167W, strain BCK2, hits give low values 1 | S. cerevisiae deletion strains, locus YGL078C, strain dbp3, hits give low values 1 | S. cerevisiae deletion strains, locus YGL086W, strain mad1, hits give low values 0.98 | S. cerevisiae deletion strains, locus YGL248W, strain PDE1, hits give low values 1.04 | S. cerevisiae deletion strains, locus YGR078C, strain PAC10, hits give low values 1 | S. cerevisiae deletion strains, locus YGR135W, strain pre9, hits give low values 0.999 | S. cerevisiae deletion strains, locus YGR229C, strain SMI1, hits give low values 0.953 | S. cerevisiae deletion strains, locus YGR252W, strain gcn5, hits give low values 0.872 | S. cerevisiae deletion strains, locus YHR030C, strain SLT2, hits give low values 1.02 | S. cerevisiae deletion strains, locus YHR079C, strain IRE1 (second series), hits give low values 0.971 | S. cerevisiae deletion strains, locus YHR094C, strain hxt1, hits give low values 1.01 | S. cerevisiae deletion strains, locus YHR129C, strain ARP1, hits give low values 1.02 | S. cerevisiae deletion strains, locus YHR200W, strain rpn10, hits give low values 0.994 | S. cerevisiae deletion strains, locus YIL066C, strain RNR3, hits give low values 1.01 | S. cerevisiae deletion strains, locus YIL073C, strain SPO22, hits give low values 0.956 | S. cerevisiae deletion strains, locus YIL125W, strain kgd1, hits give low values 1.02 | S. cerevisiae deletion strains, locus YIR030C, strain dcg1, hits give low values 0.998 | S. cerevisiae deletion strains, locus YJL095W, strain BCK1, hits give low values 0.986 | S. cerevisiae deletion strains, locus YJL134W, strain LCB3, hits give low values 1.02 | S. cerevisiae deletion strains, locus YJL168C, strain set2, hits give low values 0.999 | S. cerevisiae deletion strains, locus YJL187C, strain SWE1 (second series), hits give low values 1.01 | S. cerevisiae deletion strains, locus YJR043C, strain POL32, hits give low values 0.981 | S. cerevisiae deletion strains, locus YJR075W, strain HOC1, hits give low values 0.979 | S. cerevisiae deletion strains, locus YKL068W, hits give low values 1 | S. cerevisiae deletion strains, locus YKL085W, strain MDH1 (second series), hits give low values 0.975 | S. cerevisiae deletion strains, locus YKL085W, strain MDH1, hits give low values 0.975 | S. cerevisiae deletion strains, locus YKL190W, strain CNB1, hits give low values 1.02 | S. cerevisiae deletion strains, locus YKR001C, strain vps1, hits give low values 0.967 | S. cerevisiae deletion strains, locus YLR039C, strain RIC1, hits give low values 0.997 | S. cerevisiae deletion strains, locus YLR058C, strain SHM2, hits give low values 1.02 | S. cerevisiae deletion strains, locus YLR102C, strain apc9, hits give low values 1.01 | S. cerevisiae deletion strains, locus YLR262C, strain YPT6, hits give low values 1 | S. cerevisiae deletion strains, locus YLR268W, strain sec22, hits give low values 0.982 | S. cerevisiae deletion strains, locus YLR330W, strain CHS5, hits give low values 1.01 | S. cerevisiae deletion strains, locus YLR342W, strain FKS1 (second series), hits give low values 0.937 | S. cerevisiae deletion strains, locus YLR371W, strain rom2, hits give low values 0.999 | S. cerevisiae deletion strains, locus YLR418C, strain cdc73, hits give low values 0.959 | S. cerevisiae deletion strains, locus YML016C, strain PPZ1, hits give low values 1.03 | S. cerevisiae deletion strains, locus YML032C, strain rad52, hits give low values 0.965 | S. cerevisiae deletion strains, locus YML124C, strain tub3, hits give low values 1.01 | S. cerevisiae deletion strains, locus YMR078C, strain ctf18, hits give low values 1 | S. cerevisiae deletion strains, locus YMR223W, strain ubp8, hits give low values 0.967 | S. cerevisiae deletion strains, locus YMR263W, strain SAP30, hits give low values 1.02 | S. cerevisiae deletion strains, locus YMR307W, strain GAS1, hits give low values 0.862 | S. cerevisiae deletion strains, locus YNL067W, strain RPL9B, hits give low values 1.01 | S. cerevisiae deletion strains, locus YNL128W, strain TEP1, hits give low values 1.04 | S. cerevisiae deletion strains, locus YNL153C, strain GIM3, hits give low values 1.02 | S. cerevisiae deletion strains, locus YNL233W, strain BNI4, hits give low values 0.995 | S. cerevisiae deletion strains, locus YNL250W, strain rad50, hits give low values 0.997 | S. cerevisiae deletion strains, locus YNL271C, strain bni1, hits give low values 0.985 | S. cerevisiae deletion strains, locus YNL298W, strain CLA4, hits give low values 0.981 | S. cerevisiae deletion strains, locus YNL307C, strain MCK1, hits give low values 0.966 | S. cerevisiae deletion strains, locus YNL322C, strain KRE1, hits give low values 1.03 | S. cerevisiae deletion strains, locus YNR052C, strain pop2, hits give low values 0.972 | S. cerevisiae deletion strains, locus YOL006C, strain TOP1, hits give low values 0.993 | S. cerevisiae deletion strains, locus YOL012C, strain htz1 0.878 | S. cerevisiae deletion strains, locus YOL147C, strain pex11, hits give low values 0.999 | S. cerevisiae deletion strains, locus YOR061W, strain CKA2, hits give low values 1.02 | S. cerevisiae deletion strains, locus YOR069W, strain VPS5, hits give low values 1.01 | S. cerevisiae deletion strains, locus YOR136W, strain idh2, hits give low values 0.982 | S. cerevisiae deletion strains, locus YOR144C, strain elg1, hits give low values 1.01 | S. cerevisiae deletion strains, locus YOR184W, strain ser1, hits give low values 0.95 | S. cerevisiae deletion strains, locus YOR316C, strain cot1, hits give low values 0.996 | S. cerevisiae deletion strains, locus YPL055C, strain LGE1, hits give low values 1.03 | S. cerevisiae deletion strains, locus YPL241C, strain CIN2, hits give low values 1.02 | S. cerevisiae deletion strains, locus YPR119W, strain clb2, hits give low values 1 | S. cerevisiae deletion strains, locus YPR141C, strain kar3, hits give low values 1.01 | S. cerevisiae deletion strains, locus YPR163C, strain tif3, hits give low values 1 | S. cerevisiae deletion strains, locus YPR167C, strain met16, hits give low values 1.01 | S. cerevisiae deletion strains, strain wtn01, hits give low values 0.994 | S. cerevisiae strains, strain wild type, hits give low values 1
active: S. cerevisiae deletion strains, locus YKL009W, strain mrt4, hits give low values 0.76
